Eya2 phos inh – Eya2 (human) phosphatase inhibition. O00167. recombinant Eya2, OMFP fluorescence dephosphorylation (OMFP is methylfluorescein phosphate). Potency, µM (titrated, usually from 76.9 µM), inactives show at the highest dose activity, negative = inhibition, usual class: inhibitors. actives 0.006% (n = 330,000). AID 488837; note: potency is the fitted concentration of half-maximal effect
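Eya2 protein (added as 0.2 uM solution) was preincubated with compound for 10 min at ambient temperature in 50 mM HEPES pH 7.5, 50 mM NaCl, 5 uM MgCl2, 0.05% BSA, 1 mM DTT. OMFP (added at 50 uM) then reacted 10 min; fluorescence read at 485/525 nm.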
Six1-Eya2 inh – blocks human Six1 binding to Eya2 | AlphaScreen GST-Six1/His-Eya2 binding, biochemical; active compounds read low | Q15475+O00167 | activity change, % (concentration not given with the values) | AID 651725 | actives 0.56% (n = 360,000); in the data active = activity change below about -65%; inconclusive = mostly about -30% to -63%
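Compounds are tested against tagged Six1 and Eya2 proteins bridged by glutathione donor and nickel acceptor beads; after a one-hour incubation at 37 °C without light, AlphaScreen emission is recorded.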
CtBP-E1A blk – CtBP/E1A binding inhibition. AlphaScreen GST-E1A/His-CtBP binding, 1536-well; active compounds read low. activity change, % (no concentration beside the values). actives 0.49% (n = 340,000); in the data active = activity change below about -65%; inconclusive = mostly about -30% to -63%
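In 5 uL wells, 23 nL compound meets equimolar GST-E1A and His-CtBP (5X stock 125 nM each) for 2 h, 37 °C. Beads (5X, 50 ug/mL) then 1 h, 37 °C, dark.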
Apoferritin bind – candidate novel general anesthetic via apoferritin binding; P02791; apoferritin/1-aminoanthracene competitive binding, fluorescence; Potency, µM (top dose mostly 77.5 µM), without a hit: top-dose activity change, negative = displacement, most hits filed as inhibitors; actives 0.074% (n = 350,000); note: potency is the fitted concentration of half-maximal effect; nearly all actives have a fitted effect of over 20% in size
Target sequence (P02791 2-175 limits assumed): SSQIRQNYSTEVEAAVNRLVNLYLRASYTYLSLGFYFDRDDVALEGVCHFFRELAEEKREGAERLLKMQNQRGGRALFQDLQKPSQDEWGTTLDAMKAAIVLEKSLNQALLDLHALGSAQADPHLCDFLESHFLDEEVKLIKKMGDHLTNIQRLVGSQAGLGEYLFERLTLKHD
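In PBS, apoferritin at 10 uM is loaded with 1-AMA from a 50% saturated solution. After 10 min of compound exposure at ambient temperature, reduced 535 nm fluorescence indicates probe displacement.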
JMJD2E inh – inhibitors of human JMJD2E histone demethylase; B2RXH2; JMJD2E catalytic domain, FDH-coupled NADH fluorescence (FDH is formaldehyde dehydrogenase); Potency, µM (doses to about 57.1 µM), inactives show at the highest dose activity change, negative = inhibition, most hits filed as inhibitors; actives 1.6% (n = 230,000); active = well fitted inhibition curve with a large enough effect, not every such curve was filed as active; inconclusive = small, poorly fitted or top-dose-only effect, or another doubt; inactive = no such curve, though single readings can be large or run the other way;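 note: potency is the fitted concentration of half-maximal effect; 0% = wells with enzyme and -100% = buffer wells without enzyme; nearly all actives have a fitted effect of over 50% in size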
Target sequence (B2RXH2 1-337 limits assumed): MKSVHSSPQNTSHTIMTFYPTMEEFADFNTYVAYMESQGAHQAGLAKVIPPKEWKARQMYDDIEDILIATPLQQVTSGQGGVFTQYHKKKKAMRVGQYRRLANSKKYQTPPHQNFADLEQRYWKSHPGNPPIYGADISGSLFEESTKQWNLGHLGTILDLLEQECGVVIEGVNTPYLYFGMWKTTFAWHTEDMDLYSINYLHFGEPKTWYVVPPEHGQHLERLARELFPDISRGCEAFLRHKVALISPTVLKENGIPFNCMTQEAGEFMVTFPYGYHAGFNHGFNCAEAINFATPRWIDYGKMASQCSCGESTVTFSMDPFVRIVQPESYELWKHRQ
GALK inhibitor – blocks human galactokinase activity. actives 0.007% (n = 270,000). P51570. Purified GALK, Kinase-Glo residual ATP luminescence. AID 1868. Potency, µM (doses to about 57.5 µM), without a hit: at the top dose activity change, negative = inhibition, most hits filed as inhibitors; note: potency is the fitted concentration of half-maximal effect
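ATP-depletion format; final 35 uM ATP, 100 uM D-galactose, 5 nM enzyme; pH 8.0 HEPES/Mg2+ buffer; 60 min RT; luminescence read 10 min after detection reagent.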
Numbers without * were called inactive; ? = inconclusive; . = not tested or not shown; [ ] = dose if it differs, or a comment. This excerpt belongs to a sample that is enriched for hits. Unless noted, calls come from the whole dose curve; as a rule, active = well fitted curve in the direction sought with a large enough effect; inconclusive = small, poorly fitted or top-dose-only effect, or another doubt; inactive = no such curve, though single readings can be large; an effect the other way counts as inactive or inconclusive. Unless noted, % is set by controls: 0 for no effect and ±100 for the full control effect.

SMILES | Eya2 phos inh | Six1-Eya2 inh | CtBP-E1A blk | Apoferritin bind | JMJD2E inh | GALK inhibitor
Cc1cccnc1Nc1nc(-c2ccccn2)cs1 | -17.2% | -78.5* | -94.9* | -3.0% | ? | -3.0%
O=C(N/N=C/c1cccc([N+](=O)[O-])c1)c1c[nH]c2ccccc12 | -29.5% | -15.1 | -9.1 | -10.3% | 4.1% | -0.8%
CCCn1c(C)nc2c(NCC3CCCN3CC)nc(C)nc21 (stereo not given) | . | . | . | -6.0% | 10.7% | .
N=C1/C(=C\c2coc3ccc(O)cc3c2=O)C(=O)N=C2SC=CN12 | 11.3% | -80.4* | -89.8* | -11.7% | -0.3% | .
O=S(=O)(NCc1ccccc1)c1ccc(NC(=S)NCc2ccco2)cc1 | -2.4% | 4.3 | . | 8.91µM* | . | -2.1%
Cc1ccnc(Nc2nc(-c3ccccc3)cs2)c1 | 5.9% | 5.3 | . | 5.9% | . | -0.9%
Oc1ccc(CNc2ccccc2F)c2cccnc12 | -3.1% | -91.3* | -93.8* | ? | 7.94µM* | 5.4%
Oc1ccc(COCc2ccccc2)c2cccnc12 | -20.5% | -90.1* | -97.9* | ? | ? | -3.9%
NC(c1csc(Nc2ccc(C(F)(F)F)cn2)n1)C1CCCCC1 (stereo not given) | . | -12.4 | -13.4 | . | . | .
CCCNS(=O)(=O)c1ccc(OC)c(Cl)c1Cl | 9.1% | 5.8 | 8.3 | -10.8% | 0.2% | -2.1%
CC(=O)N(OCc1ccccc1)[C@@H]1c2cc(C#N)ccc2OC(C)(C)[C@H]1O | . | . | . | -1.7% | 7.5% | .
Cc1[nH]c(=O)[nH]c(=O)c1/C=N\NC(=O)CCc1ccc(OC(C)C)cc1 | 11.1% | . | . | -9.6% | 3.1% | 7.4%
COc1ccc(CC(=O)Nc2ccc(C(=O)Nc3nccs3)cc2)cc1OC | -14.4% | -81.3* | -74.4* | -11.3% | ? | 8.4%
Cc1ccc(NC(=S)NNC(=O)c2c(Cl)c(C)nn2C)cc1 | 2.8% | 0.1 | 15.4 | -5.5% | 1.0% | -0.1%
COc1ccc(OC)c(CNS(=O)(=O)c2c(C(=O)N3CCC(C)CC3)c(C)n(C)c2C)c1 | . | . | . | 15.6% | . | .
CC(N=Cc1cccc(O)c1O)c1ccccc1 (stereo not given) | 6.3% | -18.8 | 3.2 | -9.1% | 14.1µM* | -0.6%
COc1cc(NC2CCCCC2O)c2nc(-c3ccc(Cl)cc3)ccc2c1 (stereo not given) | -7.0% | 13.3 | 3.2 | ? | 22.4µM* | 3.9%
Cc1ccc(S(=O)(=O)N(C(=O)c2ccco2)c2cc3sc(=O)oc3c3ccccc23)cc1 | -11.5% | -28.5 | ? | -22.0% | 14.1µM* | -1.8%
CCOc1ccc(S(=O)(=O)N(C(=O)c2ccco2)c2cc3sc(=O)oc3c3ccccc23)cc1 | -3.3% | -15.8 | -17.4 | ? | 15.8µM* | -0.8%
COc1ccc(N=NC2C(=O)N(c3ccccc3)N=C2C)cc1 (stereo not given) | 12.1% | -73.3* | ? | -7.4% | . | 2.4%
CCc1n(CC(O)COC2CCCCC2)c2ccccc2[n+]1C (stereo not given) | 4.2% | 5.3 | -3.6 | -2.8% | 10µM* | 6.0%
O=C(NC(=S)Nc1ccccn1)c1cccc([N+](=O)[O-])c1 | 22.4% | ? | -73.9* | 2.2% | -3.9% | 1.5%
COc1ccc(C(N)c2csc(Nc3ccc(C(=O)NCCCO)cn3)n2)cc1 (stereo not given) | . | -75.6* | -78.5* | . | . | .
CN1CCc2cc(NC(=O)Nc3cccnc3)ccc21 | 5.4% | . | . | . | -3.6% | .
COc1cc(-c2ccc(N=Nc3ccc4c(S(=O)(=O)O)cc(S(=O)(=O)O)c(N)c4c3O)c(OC)c2)ccc1N=Nc1ccc2c(S(=O)(=O)O)cc(S(=O)(=O)O)c(N)c2c1O | . | . | . | -8.2%[29.3 µM] | 3.55µM* | .
SMILES | Eya2 phos inh | Six1-Eya2 inh | CtBP-E1A blk | Apoferritin bind | JMJD2E inh | GALK inhibitor
COc1ccc(Oc2coc3cc(OC(=O)/C=C/c4ccccc4)ccc3c2=O)cc1 | 4.7% | -25.5 | ? | 0.1% | ? | 0.2%
Cc1ccc(C(=O)Nc2nc(-c3ccccn3)cs2)s1 | -11.7% | -90.0* | -90.8* | . | . | .
CCCC/C=C/[C@@H](c1ccccc1)C1COC(=O)CC1O (stereo not given in full) | . | . | . | -9.1% | . | .
CC(=O)OCC1OC(n2cnc3c(Cl)nc(Cl)nc32)C(OC(C)=O)C1OC(C)=O (stereo not given) | . | . | . | -4.0% | -0.2% | .
COc1ccc(CCn2c(O)cc3nn(-c4nc5ccccc5s4)c(=O)c-3c2C)cc1 | -19.2% | -17.5 | 2.0 | -0.5% | 28.2µM* | -8.8%
CC1=C(C(=O)O)N2C(=O)[C@@H](NC(=O)C(N)C3=CCC=CC3)[C@H]2SC1 (stereo not given in full) | 5.9% | . | . | . | 22.4µM* | .
O=c1c2c(-c3ccccc3)csc2nc2c3ccccc3c(NCCN3CCOCC3)nn12 | 1.9% | -82.4* | -88.1* | -15.1% | ? | -0.7%
Nc1nnnn1CC(=O)N/N=C/c1cccs1 | ? | -1.2 | . | -5.9% | -5.2% | -0.4%
COc1ccc(N2CCN(S(=O)(=O)c3c(C)nc4sc(C)cn4c3=O)CC2)cc1 | . | . | . | -10.0% | . | .
CCOC(=O)c1c(-c2ccc(F)cc2)csc1NC(=O)CCN1CCOCC1 | -14.4% | -8.5 | -2.4 | -12.7% | 25.1µM* | 1.4%
CN1CCN(c2ncc3c(n2)CCN(Cc2cc(Br)cs2)C3)CC1 | . | . | . | -3.5% | . | .
C[n+]1c(-c2ccccc2)cc2c(=Cc3ccccc3)c3ccccc3n21 | . | ? | 21.1 | . | . | .
Cc1ccc(C)c(Nc2nc(-c3ccccc3)c3cc(Br)ccc3n2)c1 | . | . | . | 46.8% | . | .
CN(C)c1ccc(N=Nc2ccccc2C(=O)OCC(=O)NC2CCCC2)cc1 | -7.8% | -70.7* | -65.8* | -16.5% | -6.5% | -3.3%
O=C(Nc1nc(-c2ccccn2)cs1)c1ccc(Cl)s1 | 32.3% | ? | ? | -7.5% | ? | 2.5%
Cc1ccc(Cl)cc1NC(=O)C1CCN(C(=O)c2cnn(-c3ccccc3)c2-n2cccc2)CC1 | . | . | . | -16.6% | . | .
COc1ccc(-c2csc(NC(=O)c3ccccc3Br)c2C(=O)O)cc1 | -8.7% | ? | -3.4 | -8.3% | . | -2.9%
CCOC(=O)N1CCN(C(=O)CSCC(=O)Nc2nc(-c3ccc(-c4ccccc4)cc3)cs2)CC1 | -0.3% | -6.8 | 2.5 | -5.0% | 35.5µM* | -0.6%
CCS(=O)(=O)N1CC(=O)N(c2ccc(C)c(C)c2)C(C)(C(=O)NC2CCCCCC2)C1 (stereo not given) | . | . | . | -9.3% | . | .
CC1CCN(CC(=O)Nc2ccc(N3CCCCCC3)cc2)CC1 | 11.4% | ? | ? | ? | 22.4µM* | -1.8%
CN(C)c1ccc(NC(=O)c2ccc(COc3cccc(Cl)c3)o2)cc1 | -9.9% | -71.5* | ? | -21.9% | -12.0% | -2.3%
